In the library only some 3.8% were active in any assay of this set; here they are far more common.
Mdm2-MdmX inh: human Mdm2/MdmX binding inhibition; SaOS-2 split-luciferase Mdm2/MdmX complementation, luminescence; inhibition, % at 8 µM; actives 3% (n = 330,000); AID 485346;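 active = inhibition of at least 50% at 8 µM in the primary screen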
Target sequence (O15151 whole entry, looked up): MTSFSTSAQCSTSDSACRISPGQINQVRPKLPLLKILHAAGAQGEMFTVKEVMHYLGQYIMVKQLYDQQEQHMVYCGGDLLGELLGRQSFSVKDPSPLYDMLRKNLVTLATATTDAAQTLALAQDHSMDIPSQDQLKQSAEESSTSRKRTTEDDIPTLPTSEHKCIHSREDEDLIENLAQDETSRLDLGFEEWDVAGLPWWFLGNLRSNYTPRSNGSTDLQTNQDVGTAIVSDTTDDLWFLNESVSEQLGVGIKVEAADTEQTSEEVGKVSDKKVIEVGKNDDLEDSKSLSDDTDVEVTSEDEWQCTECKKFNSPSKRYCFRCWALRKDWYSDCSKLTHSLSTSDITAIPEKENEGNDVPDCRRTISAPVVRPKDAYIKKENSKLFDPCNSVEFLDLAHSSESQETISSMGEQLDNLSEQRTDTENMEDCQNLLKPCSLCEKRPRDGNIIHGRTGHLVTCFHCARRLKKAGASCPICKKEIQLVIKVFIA
Target sequence (Q00987 whole entry, looked up): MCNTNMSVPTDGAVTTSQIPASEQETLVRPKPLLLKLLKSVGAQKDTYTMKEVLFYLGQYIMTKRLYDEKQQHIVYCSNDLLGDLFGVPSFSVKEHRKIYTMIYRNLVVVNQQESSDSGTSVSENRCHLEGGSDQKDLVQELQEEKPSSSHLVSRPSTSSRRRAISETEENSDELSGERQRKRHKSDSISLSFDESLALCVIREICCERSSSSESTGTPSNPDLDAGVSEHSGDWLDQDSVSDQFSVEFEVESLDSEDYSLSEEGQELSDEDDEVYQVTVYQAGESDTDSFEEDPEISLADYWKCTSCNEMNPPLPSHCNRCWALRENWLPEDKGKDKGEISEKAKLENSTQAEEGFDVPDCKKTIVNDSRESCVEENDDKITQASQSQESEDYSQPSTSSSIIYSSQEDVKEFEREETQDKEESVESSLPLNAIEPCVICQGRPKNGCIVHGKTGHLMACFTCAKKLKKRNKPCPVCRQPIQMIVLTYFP
Beta cell apopt: beta cell apoptosis inhibition. protection from apoptosis, % (no concentration beside the values). actives 0.8% (n = 300,000). INS-1E cytokine-induced death, ATP luminescence, 48 h; percent of positive-control rescue, neutral wells zero;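 active = Every replicate reaches about 75%, or at least half do and their mean reaches it too, limit read from the data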;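 also: 0% = cytokine-treated negative control wells and 100% = positive control rescue; higher means more ATP so stronger rescue from cytokine killing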
697 NFkB inh: lowers PMA/ionomycin-induced NF-kB signal in 697 B cells; 697 B-cell NF-kB luciferase reporter, 16 h; inhibition, % at 4 µM; actives 0.33% (n = 330,000); in the data active = inhibition above about 35%
Jurkat NFkB inh: inhibitors of the PMA/ionomycin-induced NF-kB reporter in Jurkat cells. inhibition, % at 4 µM. actives 0.53% (n = 330,000). PMA/ionomycin-induced NF-kB luciferase reporter, luminescence; in the data active = inhibition above about 50%
Bfl-1 A1 inh: inhibitors of the anti-apoptotic protein A1, read as caspase activation; MEF A1-2A-BIM cells, Caspase-Glo 3/7 luminescence, 3 h; percent of clofoctol response, vehicle zero; caspase activation, % (concentration not given with the values); actives 0.066% (n = 330,000); AID 2462;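 active = over half of replicate activation scores above 10%, or exactly half above 10 with the replicate mean above 10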
NTR1 agonist: activates human neurotensin receptor 1; P30989; NTR1-U2OS beta-arrestin-GFP spot imaging, agonist mode; activation, % at 20 µM; actives 0.17% (n = 330,000); AID 493036;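 active = activation at or above 40% of the spot to cytoplasm intensity ratio, with at least 20 cells analyzed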;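 also: 0% = DMSO without peptide and 100% = 100 nM NTR1 peptide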
697 NFkB conf: inhibitors of the PMA/ionomycin-induced NF-kB reporter in 697 B cells, retest | shares compounds with 697 NFkB inh | 697 B-cell NF-kB luciferase, 16 h | inhibition, % at 4 µM | actives 35% (n = 2,000) | AID 449746; in the data active = inhibition mostly above about 28%, no sharp cut-off; inactive = mostly below about 22%
* marks the source's active call; other numbers are inactive results; i = inactive; nt = not tested or not shown.

SMILES	Mdm2-MdmX inh	Beta cell apopt	697 NFkB inh	Jurkat NFkB inh	Bfl-1 A1 inh	NTR1 agonist	697 NFkB conf
Cc1cc(OCC(=O)Nc2ccc(CN3CCOCC3)cc2)c2c(C)cc(=O)oc2c1	32.6	12.9	20.9	-7.4	-0.2	3.1	nt
CN(CC(=O)Nc1cccc(F)c1)CC(=O)Nc1cccc(S(=O)(=O)N2CCCCC2)c1	7.5	2.3	0.7	-1.8	0.2	5.9	nt
COc1cc(/C=C2/CC/C(=C/c3ccc(O)c(OC)c3)C2=O)ccc1O	31.0	15.3	36.4*	3.9	-1.3	17.6	6.2
CCc1sc(C(=O)Nc2cccc(-n3cnnn3)c2)cc1C	30.9	5.8	36.9*	23.2	-0.7	6.2	39.2*
Cc1cccc(NC(=O)CSc2nnc(-c3cc(C)[nH]n3)n2N)c1	9.3	-4.8	1.5	8.6	1.1	0.9	nt
CC1CCN(CCCNC(=O)COc2cc(=O)n(C)c3ccccc23)CC1	29.1	2.4	36.5*	3.8	0.5	2.5	22.8*
CCOC(=O)C1CCN(C(=O)c2cc3c(-c4ccc(OC)c(OC)c4)nn(C)c3s2)CC1	4.3	5.3	15.7	7.7	-0.7	1.7	nt
Cc1cccc(N(O)C(=O)Nc2cccc(Cl)c2)c1	-1.8	-1.5	-24.7	-26.0	-5.5	-0.2	nt
CC(C)Oc1ccc(C(=O)Nc2ccc(N(C)C)cc2)cc1	-107.6	-8.1	45.0*	-58.2	-4.3	0.7	36.0*
CC1CC(C)(C)Nc2ccc(OC(=O)c3ccco3)cc21 (stereo not given)	32.4	-20.5	53.4*	4.2	-0.1	-1.1	63.1*
COCc1ccc(C(=O)N2CCC(CCC(=O)Nc3cccc(C)c3)CC2)s1	-4.6	3.1	39.1*	18.7	0.7	1.0	16.7
COC(=O)NN1C(=O)C(c2ccccc2)=C(c2ccc(Cl)cc2)C1=O	-9.5	-1.5	-6.0	-3.7	0.2	0.2	nt
COc1cc(NC(=O)c2ccco2)c(OC)cc1NC(=O)c1cc(OC)c(OC)c(OC)c1	48.6	nt	41.0*	6.3	-0.1	1.5	33.5*
CCn1c(SCC(=O)N2CCCc3ccccc32)nc2c1c(=O)n(C)c(=O)n2C	19.5	-4.1	17.0	0.5	0.1	1.5	nt
O=C(NCCN1CCOCC1)C(=O)NCC1OCCN1S(=O)(=O)c1ccccc1 (stereo not given)	-19.2	-2.5	-8.9	-13.8	0.6	0.4	nt
COCCCn1c(=O)/c(=C\c2cccc(OC)c2OC)s/c1=C(/C#N)C(=O)Nc1ccc(C(=O)O)cc1	-5.3	-2.2	43.3*	-3.0	-0.3	2.7	36.7*
COc1ccc(COc2cc(-c3cccc(OC)c3)nc3ccc(NC(=O)c4ccccc4)cc23)cc1	21.2	7.0	39.5*	4.3	0.5	1.2	19.7
Cn1cc(SCC(=O)NCc2ccc(F)cc2)c2ccccc21	2.4	0.3	40.0*	-8.8	0.8	-0.5	-7.5
COc1cccc(Cn2nnc(C(=O)Nc3cc(Cl)ccc3OC)c2N)c1	15.7	-4.9	41.4*	15.1	1.0	7.7	38.1*
Cc1ccc(/C=N\NC(=O)COc2ccc(C)cc2[N+](=O)[O-])cc1	-14.6	-10.4	13.2	0.0	0.7	-1.1	nt
O=C(CN1C(=O)C(=O)N(Cc2ccco2)C1=O)Nc1ccccc1	16.0	-2.8	16.1	12.4	0.2	0.2	nt
Cc1ccn2cc(-c3ccc(Br)cc3)nc2c1	-72.8	7.1	-341.2	-148.7	-8.2	2.3	-417.1
CN(CC(=O)Nc1ccccc1Cl)CC(=O)Nc1sc2c(c1C(N)=O)CCC2	16.7	3.7	5.8	14.9	1.1	3.0	nt
CCCC(c1c(C)n(C)n(-c2ccccc2)c1=O)c1c(C)n(C)n(-c2ccccc2)c1=O	13.6	-3.4	40.5*	-0.9	0.4	0.0	-0.1
C=CCn1c(SCc2c(C)noc2C)nc2cc(C(=O)O)ccc2c1=O	22.0	-2.4	2.2	8.4	-0.4	2.0	nt
SMILES	Mdm2-MdmX inh	Beta cell apopt	697 NFkB inh	Jurkat NFkB inh	Bfl-1 A1 inh	NTR1 agonist	697 NFkB conf
Cc1cc(Cl)c(S(=O)(=O)NC(C(=O)O)C(C)C)cc1OCC(=O)NC1CCCCC1 (stereo not given)	1.3	-9.3	37.0*	11.2	-0.5	1.9	1.7
O=c1c2ccccc2nc(/C=C/c2c[nH]c3ccccc23)n1CCO	-35.7	4.9	-47.6	-82.0	0.0	8.4	nt
Cc1ccc(S(=O)(=O)n2c(C)nc3cc(C)ccc32)cc1	4.5	0.7	11.0	4.5	-0.1	0.0	nt
CC(/C=C1\SC(=S)N(CCCC(=O)Nc2ccc(C(=O)O)c(O)c2)C1=O)=C\c1ccccc1	nt	1.2	nt	nt	-0.8	nt	nt
ClCc1nnc(-c2ccccc2)o1	31.0	-15.3	35.4*	5.0	0.6	1.9	29.4*
CCc1c(C)c2ccc(OCC(=O)NCC3CCC(C(=O)O)CC3)c(C)c2oc1=O (stereo not given)	20.8	-2.2	34.8	-8.6	0.4	-2.3	nt
COc1ccc(-c2nsc(SCC(=O)Nc3cc(C)on3)n2)cc1	29.4	-3.7	43.1*	-34.5	2.3	-0.5	29.6*
Cc1n[nH]c(C)c1C(=O)CC1(O)C(=O)N(Cc2ccccc2)c2ccc(Br)cc21 (stereo not given)	-28.0	-5.4	-0.7	16.7	0.2	7.4	nt
O=C(NC1CCN(Cc2ccccc2)CC1)c1cccc(S(=O)(=O)Nc2ccc(SC(F)F)cc2)c1	18.4	15.3	-21.1	8.6	-0.5	2.8	nt
Cc1ccoc1C(=O)Nc1ccc(CC(=O)O)cc1	-2.0	9.2	65.9*	37.8	-3.6	-1.0	59.6*
CCOc1ccccc1NC(=O)COC(=O)c1c(CC)noc1C	-12.8	nt	5.1	-7.5	nt	0.2	nt
O=C(OCC(=O)c1ccc[nH]1)c1ccc(F)c(S(=O)(=O)N2CCOCC2)c1	-9.8	-4.7	-5.8	-17.8	0.0	1.7	nt
Cc1ccc(S(=O)(=O)N[C@H](C(=O)NCC2CCC(C(=O)O)CC2)C(C)C)cc1 (stereo not given in full)	14.8	-3.3	-4.7	11.0	1.0	-0.1	nt
O=C(Nc1nc2c(F)cc(F)cc2s1)c1ccccn1	25.2	92.9*	i	-31.7	-7.2	3.0	-318.3
Cc1nn(C(C)(C)C)c(C)c1/C=N/OC(=O)Nc1ccc(Cl)c(Cl)c1	31.7	0.0	52.0*	11.4	1.2	4.3	69.4*
O=C(COC(=O)c1cc(S(=O)(=O)N2CCOCC2)ccc1Cl)NCc1ccccc1	-2.5	-0.7	8.3	-1.4	0.7	-1.5	nt
Cc1cccc(COCC(Cc2ccccc2)N2CCN(C(=O)c3cccc(C)c3)CCC2=O)c1 (stereo not given)	25.7	-6.3	5.8	-7.9	2.1	7.8	nt
Cc1cccc(-n2c(O)c(C=Nc3ccccc3-c3n[nH]c(=S)[nH]c3=O)c3ccccc3c2=O)n1	4.0	4.0	38.1*	5.9	1.4	0.6	-20.8
COc1ccc(/C=C2\CC/C(=C\c3ccc(OC)c(OC)c3)C2=O)cc1OC	20.1	1.5	-17.8	-1.9	0.5	10.7	nt
CCCCCCc1ccc(N2C[C@H](CCCCC)[C@@H](CC(=O)NCc3ccc(OC)cc3)C2=O)cc1	22.9	18.1	-6.9	32.4	0.0	2.1	nt
CCN(CC)CCOC(=O)c1ccc(NC(=O)COc2cc(=O)n(CC)c3ccccc23)cc1	27.2	-4.4	39.3*	5.3	0.6	0.1	44.8*

Assay outcomes as filed in PubChem.
